PubChem BioAssay AID1159580 (chemical genetic matrix, 2015)
The whole screen tested about 5,500 compounds, of which about 2,000 (36%) were called active. About 18% were inconclusive and are not listed. No stated cut-off is given here; in the data, active means normalized growth mostly below about 0.91 (no sharp cut-off); inconclusive means no clear call, values can overlap the other calls; inactive means mostly above about 0.92. The list shows a part of the results.

Assay: chemical genetic growth profiling, strain panel (AID 1159580);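 further: tested at 20 µM; growth read once vehicle control cultures reached saturation at 30 °C; 1 = growth at the plate median or of vehicle wells; lower values mean less growth of the strain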
Conditions: S. cerevisiae deletion strains, growth OD
[1] = locus YCL061C, strain MRC1, hits give low values
[2] = locus YHR030C, strain SLT2, hits give low values
[3] = locus YJL187C, strain SWE1, hits give low values

Measured: normalized growth

Cc1ccc2cc(C)c(C)cc2c1
inactive: locus YAL013W, strain DEP1, hits give low values 0.994 | locus YBR229C, strain ROT2, hits give low values 0.991 | [1] 0.992 | locus YDL101C, strain DUN1, hits give low values 1.02 | locus YDR150W, strain NUM1, hits give low values 1.05 | locus YEL061C, strain CIN8, hits give low values 1 | locus YGR078C, strain PAC10, hits give low values 0.99 | [2] 0.729 | locus YHR087W, strain rtc3, hits give low values 1.01 | [3] 0.993 | locus YJR043C, strain POL32, hits give low values 0.989 | locus YJR075W, strain HOC1, hits give low values 0.961 | locus YLR039C, strain RIC1, hits give low values 0.897 | locus YLR058C, strain SHM2 (second series), hits give low values 0.992 | locus YLR085C, strain ARP6, hits give low values 0.949 | locus YLR262C, strain YPT6, hits give low values 0.831 | locus YML094W, strain GIM5, hits give low values 1 | locus YMR219W, strain ESC1, hits give low values 1.01 | locus YMR263W, strain SAP30, hits give low values 1 | locus YMR307W, strain GAS1, hits give low values 0.742 | locus YNL153C, strain GIM3, hits give low values 0.952 | locus YNL298W, strain CLA4 (second series), hits give low values 0.957 | locus YNL322C, strain KRE1, hits give low values 0.985 | locus YNR030W, strain Alg12, hits give low values 0.958 | locus YOL006C, strain TOP1, hits give low values 0.902 | locus YPL055C, strain LGE1, hits give low values 1.02 | locus YPL241C, strain CIN2, hits give low values 0.995 | locus YPR135W, strain CTF4, hits give low values 0.899

CC(C)(N=NC(C)(C)C(=N)N)C(=N)N
inactive: locus YAL021C, strain ccr4, hits give low values 0.995 | locus YAL026C, strain drs2, hits give low values 1.05 | locus YAL030W, strain snc1, hits give low values 1.02 | locus YBL061C, strain skt5, hits give low values 1.02 | locus YBR009C, strain hhf1, hits give low values 1.07 | locus YBR023C, strain chs3, hits give low values 1.02 | locus YBR171W, strain sec66, hits give low values 1.03 | locus YBR231C, strain swc5, hits give low values 1.04 | locus YBR279W, strain paf1, hits give low values 1.03 | locus YCL011C, strain gbp2, hits give low values 1.03 | locus YCL016C, strain dcc1, hits give low values 1.03 | [1] 1.03 | locus YCL069W, strain vba3, hits give low values 1.02 | locus YCR088W, strain abp1, hits give low values 1.02 | locus YDL005C, strain med2, hits give low values 1.03 | locus YDL040C, strain nat1, hits give low values 1.02 | locus YDR001C, strain nth1, hits give low values 1.02 | locus YDR069C, strain doa4, hits give low values 1.03 | locus YDR137W, strain rgp1, hits give low values 0.998 | locus YDR159W, strain sac3, hits give low values 1.05 | locus YDR195W, strain ref2 1 | locus YDR297W, strain sur2, hits give low values 1.02 | locus YDR334W, strain swr1, hits give low values 1.03 | locus YDR335W, strain msn5, hits give low values 1.02 | locus YDR392W, strain spt3, hits give low values 0.98 | locus YEL003W, strain gim4, hits give low values 1.03 | locus YEL037C, strain rad23, hits give low values 1.02 | locus YEL061C, strain CIN8 (second series), hits give low values 1.02 | locus YER015W, strain faa2, hits give low values 1.03 | locus YER016W, strain bim1, hits give low values 1.04 | locus YER111C, strain swi4, hits give low values 1.03 | locus YER155C, strain BEM2 (second series), hits give low values 1.03 | locus YFR010W, strain ubp6, hits give low values 1.03 | locus YGL167C, strain pmr1, hits give low values 1.03 | locus YGL173C, strain kem1, hits give low values 1.05 | locus YGL227W, strain vid30, hits give low values 1.02 | locus YGL240W, strain doc1, hits give low values 1.04 | locus YGL253W, strain hxk2, hits give low values 1.01 | locus YHR013C, strain ard1, hits give low values 1.05 | locus YHR027C, strain rpn1, hits give low values 1.03 | [2] 0.971 | locus YHR079C, strain IRE1, hits give low values 0.971 | locus YHR142W, strain chs7, hits give low values 0.965 | locus YJL092W, strain hpr5, hits give low values 1.03 | locus YJL095W, strain BCK1 (second series), hits give low values 1.02 | locus YJL095W, strain BCK1, hits give low values 0.969 | locus YJL115W, strain asf1, hits give low values 1.02 | locus YJL129C, strain trk1, hits give low values 1.03 | locus YJL154C, strain vps35, hits give low values 1.02 | locus YJL164C, strain tpk1, hits give low values 1.02 | locus YJL166W, strain qcr8, hits give low values 1.01 | [3] 1.02 | locus YJR066W, strain TOR1, hits give low values 0.896 | locus YKL160W, strain elf1, hits give low values 0.99 | locus YKR026C, strain gcn3, hits give low values 1.02 | locus YKR091W, strain srl3, hits give low values 1.02 | locus YLL001W, strain dnm1, hits give low values 1.03 | locus YLL026W, hits give low values 1.02 | locus YLL041C, strain sdh2, hits give low values 1.02 | locus YLR027C, strain aat2, hits give low values 1.03 | locus YLR113W, strain HOG1, hits give low values 0.985 | locus YLR221C, strain rsa3, hits give low values 1.02 | locus YLR258W, strain gsy2, hits give low values 1.04 | locus YLR262C, strain YPT6 (second series), hits give low values 1.03 | locus YLR320W, strain mms22, hits give low values 1.07 | locus YLR342W, strain FKS1, hits give low values 1.03 | locus YLR357W, strain rsc2, hits give low values 1.06 | locus YLR370C, strain arc18, hits give low values 1.03 | locus YLR384C, strain iki3, hits give low values 1.02 | locus YML120C, strain ndi1, hits give low values 1.04 | locus YMR058W, strain fet3, hits give low values 1.03 | locus YMR125W, strain sto1, hits give low values 1.04 | locus YMR129W, hits give low values 1.01 | locus YMR205C, strain PFK2, hits give low values 1.08 | locus YMR231W, strain pep5, hits give low values 1.02 | locus YNL071W, strain lat1, hits give low values 1.02 | locus YNL183C, strain NPR1, hits give low values 0.906 | locus YNL209W, strain ssb2, hits give low values 1.03 | locus YNL248C, strain rpa49, hits give low values 0.99 | locus YNL322C, strain KRE1 (second series), hits give low values 1.01 | locus YNR049C, strain mso1, hits give low values 1.02 | locus YOR001W, strain rrp6, hits give low values 1.02 | locus YOR070C, strain gyp1, hits give low values 1.04 | locus YOR080W, strain dia2, hits give low values 1.03 | locus YOR083W, strain WHI5, hits give low values 0.988 | locus YOR106W, strain vam3, hits give low values 0.886 | locus YOR231W, strain MKK1, hits give low values 0.976 | locus YOR265W, strain rbl2, hits give low values 1.02 | locus YOR270C, strain vph1, hits give low values 1.02 | locus YOR290C, strain snf2, hits give low values 1 | locus YPL051W, strain arl3, hits give low values 1.01 | locus YPL078C, strain atp4, hits give low values 0.983 | locus YPL106C, strain sse1, hits give low values 1.05 | locus YPL240C, strain hsp82, hits give low values 1.01 | locus YPL256C, strain CLN2, hits give low values 0.979
